For orientation: cell viability means a read-out of living cells in per cent, often relative to untreated cells.

“And” between values parts separate entries of the source, which are not always exact repeats. Identical values can stand only once. ± gives the standard deviation of the averaged measurements.

The test system of assay [1] is Molm13. Description: cell viability relative to DMSO control (bortezomib = 0%); higher = less growth inhibition. The following applies: 10 nM; 72 h. The gist of the method: (§1)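 Acute myeloid leukemia cells were plated at 1000 cells per well in 50 µL onto a 679-compound library of approved and investigational agents in 384-well plates and exposed to a single 10 nM dose for 72 h, in duplicate. Cell viability was measured by CellTiter-Glo luminescence on an EnVision reader. Readings were scaled to percentages by per-plate linear regression, with DMSO-treated cells set at 100% and positive-control-treated cells at 0%.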

For assay [2], the system named is Mv4-11. The assay is described as above. The following applies: 10 nM; 72 h. The procedure, abridged:
as §1

On to `Cc1cn(-c2cc(NC(=O)c3ccc(C)c(Nc4nccc(-c5cccnc5)n4)c3)cc(C(F)(F)F)c2)cn1` [Nilotinib], for which the cell viability in assay [1] turned out to be 124 ± 9.8%; in assay [2], 108 ± 16%.
In the same order, the values of `CC(C)n1cnc2c(NCc3ccccc3)nc(NCCCO)nc21` [Bohemine] are 95.3 ± 4.3% and 103 ± 13%.
In the case of `C=C(C)[C@@H]1CC[C@]2(C)CC[C@]3(C)[C@H](CC[C@@H]4[C@@]5(C)CC[C@H](O)C(C)(C)[C@@H]5CC[C@]43C)[C@@H]12` [Lupeol], the cell viability worked out at 101 ± 9.8% in assay [1] and 94.9 ± 1.2% in assay [2].
As to `CCN1CCN(c2ccc(Nc3cc(N(C)C(=O)Nc4c(Cl)c(OC)cc(OC)c4Cl)ncn3)cc2)CC1`, the cell viability in assay [1] came to 110 ± 17%; in assay [2], 106 ± 16%.
In the case of `CCN1/C(=C/C(C)=O)Sc2ccc(OC)cc21`, the figures for the cell viability in assay [1] and in assay [2] were 106 ± 11% and 104 ± 6.5%, respectively.
In the same order, the values of `COc1cc(N2CCC(N)CC2)ccc1Nc1ncc(Cl)c(-c2c[nH]c3ccccc23)n1` are 86 ± 2.5% and 93.3 ± 5.9%.
With `CCCCNc1ncc(-c2ccc(CN3CCOCC3)cn2)c(NC2CCC(O)CC2)n1` (centres undefined), the cell viability worked out at 94.6 ± 6.1% in assay [1] and 99.9 ± 5.7% in assay [2].
The matching figures for `O=c1cc(N2CCOCC2)oc2c(-c3ccccc3)cccc12`: 107 ± 28% and 104 ± 16%.
`CNCc1ccc(-c2cc(-c3nc(-c4ccc(S(=O)(=O)C(C)C)cc4)cnc3N)on2)cc1`: the cell viability in assay [1] worked out at 106 ± 1.8%; in assay [2], 101 ± 18%.
For the molecule `Cn1cc(C2=C(c3ccc(Cl)cc3Cl)C(=O)NC2=O)c2ccccc21`, the cell viability in assay [1] is 96.9% and 84.3%; in assay [2], 106% and 108%.
For the molecule `C#Cc1cccc(Nc2ncnc3cc4c(cc23)OCCOCCOCCO4)c1` [Icotinib], the cell viability in assay [1] is 93.2 ± 10%; in assay [2] it was 97.5 ± 5.9%.
On to `O=C(Nc1cc(Cl)cc2c1[nH]c1cnccc12)c1cccnc1`, for which the cell viability in assay [1] was 110 ± 1.9%; in assay [2], 110.7 ± 0.66%.

The values are drawn from the supplement of paper PMC8699584.
